According to PubChem BioAssay (Tox21):
Results filed as inconclusive are left out. Unmarked numbers belong to inactive results. Calls follow the shape of the full dose curve.

assay: qHTS assay to identify small molecule agonists of the NFkB signaling pathway - cell viability counter screen (AID 1159515); settings: NFkB-bla ME-180 viability, CellTiter-Glo luminescence, 5 h; series mostly up to 61 µM; activity, negative = cytotoxic: at the top concentration; also: nearly all actives have a fitted effect of over 55% in size
Text: National Center for Advancing Translational Sciences [NCATS]
NIH Chemical Genomics Center [NCGC]
U.S. Environmental Protection Agency [EPA]
National Institutes of Environmental Health Sciences [NIEHS]
National Toxicology Program [NTP]
U.S. Food and Drug Administration [FDA]
Transcription factors and their stimulated target gene expression play pivotal roles across many cellular processes including responses to environmental stimuli. Proper regulation of associated pathways is critical to maintain cell health and function. Constitutive activation of transcription factor pathways has been implicated in tumors as it may block cellular functions such as apoptosis and lead to invasion and metastasis. One important transcription factor that stimulates gene expression in response to cytokines, UV radiation, and other stimuli is nuclear factor-kappa B (NFkB). To measure activation of the NFkB pathway, the CellSensor NFkB-bla ME-180 cell line (Life Technologies, Carlsbad, CA) that stably expresses beta-lactamase reporter gene under the regulation of a NF-kB response element was used. This assay allows measurement of the NFkB pathway activity induced by compounds in a ME-180 cell line. This system quantitates NF-kB activity using a FRET-based assay system where beta-lactamase expression disrupts FRET, allowing for fluorescent measurement of activity. This cell line has been used to screen the Tox21 10K compound library and to identify compounds that induce the NFkB pathway activity. The cytotoxicity of the Tox21 compound library against the NFkB-bla ME-180 cell line was tested in parallel by measuring cell viability using the CellTiter-Glo assay in the same wells.
Tox21 Assay Protocol Summary:
NFkB-bla ME-180 cells were dispensed at 2,000 cells/6 uL of assay medium per well into black wall/clear-bottom 1536-well plates using a Multidrop Combi (ThermoFisher Scientific, Waltham, MA) dispenser. After the assay plates were incubated at 37 C and 5% CO2 for an overnight, 23 nL of compounds dissolved in DMSO, positive controls or DMSO only was transferred to the assay plate by a Pintool station (Kalypsys, San Diego, CA). The assay plates were incubated at 37 C and 5% CO2 for 5 hr. One uL of LiveBLAzer B/G FRET substrate (Life Technologies) was added using a Flying Reagent Dispenser (Aurora Discovery, San Diego, CA) and the plates were incubated at room temperature for 1.5 hr. Fluorescence intensity (405 nm excitation, 460 nm and 530 nm emissions) was measured using an Envision plate reader (PerkinElmer, Shelton, CT). For cytotoxicity, 3 ul/well of CellTiter-Glo reagent was added into the assay plates using an FRD. After 30 min incubation at room temperature, the luminescence intensity was measured using a ViewLux plate reader (PerkinElmer).
% is scaled to controls: 0 for no effect and ±100 for the full control effect.

Compound | activity, negative = cytotoxic
CN(C)CCCNCCC#N | 0.446%
CCCCCCCCCOCC1CO1 (stereo not given) | 4.55% [at 78.8 µM]
Nc1cc(C(=O)O)ccc1Cl | -0.28%
CCC(C)(CCC(C)C)C(=O)[O-].CCC(C)(CCC(C)C)C(=O)[O-].[Zn+2] (stereo not given) | -5.45%
Nc1nc(=O)n([C@@H]2O[C@H](CO)[C@@H](O)[C@@H]2F)cc1I | 0.622%
NC(=O)C1(N2CCCCC2)CCN(CCCC(=O)c2ccc(F)cc2)CC1 | -18.6%
CCC(=O)c1ccc(O)cc1 | 8.86%
Cc1nc2n(c(=O)c1CCN1CCC(C(=O)c3ccc(F)cc3)CC1)CCS2 | 8.14%
CC(=O)N1CCN(c2ccc(O)cc2)CC1 | 13.1%
CO/N=C(/C(=O)N[C@@H]1C(=O)N2C(C(=O)O)=C(Cn3nnc(C)n3)CS[C@H]12)c1csc(N)n1 | 14.1%
CCCCCCCCCCCCCC(=O)OC | 2.87%
O=C1c2ccccc2-c2ccccc21 | -2.71% [at 78.8 µM]
CCCCCCCCCCCCC1CO1 (stereo not given) | -0.667%
O=S(=O)(O)SSS(=O)(=O)O | -1.05%
C=CCOCC(CO)(COCC=C)COCC=C | -1.78%
COc1cc([N+](=O)[O-])ccc1N | -4.81%
Cc1cccc(C(=O)O)c1[N+](=O)[O-] | 1.82%
Cc1nc(C)nc(N2C[C@@H](C)N(c3ccnc([C@@H](C)O)n3)[C@@H](C)C2)n1 | 4.46%
COCCOCCOCCOC | 3.59%
CO[Si](CCCCl)(OC)OC | -2.95%

Compound | activity, negative = cytotoxic
CNCc1ccccc1 | -23.9%
CN(C1CCCCC1)S(=O)(=O)c1ccccc1N | -8.21%
NS(=O)(=O)c1ccc(Cl)c(S(N)(=O)=O)c1 | 2.36%
C=CCOCC(O)CCl (stereo not given) | 7.75%
CCCOCCOCCOCCO | 2.2%
C=CCOC(=O)c1ccc(C(=O)OCC=C)c(C(=O)OCC=C)c1 | -9.27%
Cc1ccc2c(c1)c1c3n2CCNC3CCC1 (stereo not given) | -9.34%
NC(=O)NNC(N)=O | -1.39%
O=C(O)C(=O)Nc1cccc(-c2nn[nH]n2)c1 | 9.47%
NS(=O)(=O)c1ccccc1OC(F)(F)F | 8.6%
CCCCCCCC[Si](OCC)(OCC)OCC | 8.3%
O=S(=O)(O)c1cc(O)ccc1O | 0.679%
COC(OC)C(C)c1ccccc1 (stereo not given) | 9.41%
CCCCCCCCCCCCC | 11.4%
NS(=O)(=O)c1cc2c(cc1Cl)NC(C(Cl)Cl)NS2(=O)=O (stereo not given) | 0.247%
SCCSCCS | -3.87%
Nc1ccnc(=O)[nH]1 | 5.82%
CC(C)SCc1ccco1 | 5.3% [at 28.5 µM]
CCCCOC(=O)C(=O)OCCCC | -12.6%
CCN(CC)C(=O)C1CN2CCc3cc(OC)c(OC)cc3C2CC1OC(C)=O (stereo not given) | -0.0833%
